# Only some compounds are listed: those with a hit (about 3.5% of all), similar ones and a draw of the others.
# LEDGF integ inh: blocks HIV-1 LEDGF/p75-dependent DNA integration | TR-FRET IN-LEDGF/p75 DNA integration, Eu/Cy5 | inhibition, % at 3.7 µM | 0.64% of 370,000 active;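 active = inhibition above the screen-wide mean plus 3 SD, cut at about 13% in these data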;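 also: signal is the Cy5 over europium emission ratio at 671 and 618 nm; 0% = plate median of compound wells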
# DNMT1 inh: inhibitors of human DNMT1 | P26358 | DNMT1 molecular beacon, Hinp1I cleavage, fluorescence | inhibition (reported as % activation of signal), % at 10 µM | 0.83% of 360,000 active | AID 588458; in the data active = inhibition above about 50%
# UHRF1 MBD2 ctr: blocks human UHRF1 binding to methylated DNA | inhibition, % at 4.4 µM | Q96T88 | AID 687016 | 0.75% of 370,000 active | UHRF1 binding to methylated oligo, TR-FRET; in the data active = inhibition above about 21%;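 also: UHRF1 SRA domain binding a hemimethylated CpG hairpin DNA probe; 0% = median of test compound wells and 100% = reference inhibitor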
# Target sequence (Q96T88 whole entry, looked up, the tested form may be a part): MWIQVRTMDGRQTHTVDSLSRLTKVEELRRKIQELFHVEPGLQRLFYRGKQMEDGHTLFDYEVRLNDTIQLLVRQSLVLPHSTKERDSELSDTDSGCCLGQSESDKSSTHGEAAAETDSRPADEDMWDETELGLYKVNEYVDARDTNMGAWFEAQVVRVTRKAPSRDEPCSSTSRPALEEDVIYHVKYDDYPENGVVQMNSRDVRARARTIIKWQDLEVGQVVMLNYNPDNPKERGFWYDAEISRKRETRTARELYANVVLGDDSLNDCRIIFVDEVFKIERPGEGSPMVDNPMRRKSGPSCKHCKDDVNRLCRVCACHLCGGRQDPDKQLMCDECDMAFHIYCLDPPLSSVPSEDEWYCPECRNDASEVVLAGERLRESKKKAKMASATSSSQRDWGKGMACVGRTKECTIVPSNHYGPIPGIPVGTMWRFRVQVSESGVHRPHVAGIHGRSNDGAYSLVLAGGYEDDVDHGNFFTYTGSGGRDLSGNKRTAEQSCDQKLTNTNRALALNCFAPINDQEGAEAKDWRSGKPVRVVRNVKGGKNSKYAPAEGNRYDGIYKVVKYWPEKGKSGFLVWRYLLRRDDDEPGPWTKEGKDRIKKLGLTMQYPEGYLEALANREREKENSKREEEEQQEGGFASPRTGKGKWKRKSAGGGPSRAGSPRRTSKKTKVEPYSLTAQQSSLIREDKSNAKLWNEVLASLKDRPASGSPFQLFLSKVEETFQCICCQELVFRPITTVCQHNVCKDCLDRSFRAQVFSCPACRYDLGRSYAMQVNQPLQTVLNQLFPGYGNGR
# PG9 binder: PG9 antibody binding by small molecule | TR-FRET gp120-PG9 antibody binding | inhibition, % at 6.7 µM | 0.43% of 360,000 active | AID 624416; in the data active = inhibition above about 8.5%
# rCAG RNA binder: r(CAG) repeat RNA binding | TO-PRO-1 dye displacement fluorescence | inhibition, % at 3 µM | 1.3% of 370,000 active | AID 651821;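 active = inhibition above the plate cutoff, the mean of all test compounds on that plate plus 3 SD, cut at about 35% in these data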;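 also: 0% = DMSO alone and 100% = 100 µM mitoxantrone as full dye displacement; higher means more dye released from RNA so lower well fluorescence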
# MBD2 DNA inh: blocks human MBD2 binding to methylated DNA; Q9UBB5; TR-FRET, MBD2 binding to methylated oligonucleotide; inhibition, % at 4.4 µM; 0.31% of 370,000 active; in the data active = inhibition above about 13%
# IN multimer up: HIV-1 integrase multimerization activation, counter-screen; 17% of 2,000 active; shares compounds with LEDGF integ inh; activation, % at 7.7 µM; AID 1053131; TR-FRET HIV-1 integrase multimerization, biochemical; in the data active = activation above about 8.9%
# TR-FRET interf: TR-FRET optical interference, LEDGF/p75 integration counter-screen; shares compounds with LEDGF integ inh; TR-FRET optical interference counterscreen, HIV-1 IN multimerization; inhibition, % at 7.7 µM; 2,000 tested, under 10 active; AID 1053135;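 active = inhibition above the mean over all tested compounds plus 3 SD, which no compound reached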;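 also: 0% = integrase with antibodies and DMSO and 100% = antibodies without integrase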
# LEDGF integ conf: LEDGF/p75-dependent HIV-1 integration inhibition, confirmation | shares compounds with LEDGF integ inh | TR-FRET LEDGF/p75-dependent HIV-1 integration, biochemical | inhibition, % at 3.7 µM | 36% of 2,000 active; in the data active = inhibition above about 14%
# Numbers without * were called inactive; x = not tested or not shown.
SMILES,LEDGF integ inh,DNMT1 inh,UHRF1 MBD2 ctr,PG9 binder,rCAG RNA binder,MBD2 DNA inh,IN multimer up,TR-FRET interf,LEDGF integ conf
COc1ccccc1NC(=O)c1sc2nc(-c3ccco3)ccc2c1N,x,-6.1,x,x,x,x,x,x,x
O=c1/c(=C/c2ccco2)sc2nc(-c3ccccc3Br)nn12,2.1,23.4,2.8,-0.3,14.3,3.7,x,x,x
O=C(C(=O)N1CCC(CNC(=O)C2COc3ccccc3O2)CC1)c1cccs1 (configuration not stated),20.8*,x,-0.2,1.3,1.4,-0.7,5.0,-24.0,-0.7
O=C(N/N=C\c1c(O)ccc2ccccc12)c1ccc(S(=O)(=O)N2CCCCC2)cc1,41.0*,22.0,1.0,1.8,-3.7,-6.8,-0.3,1.2,-5.1
Oc1ccccc1CNc1cccc2cccnc12,31.1*,-45.3,-8.4,-2.9,3.6,-18.7,4.6,-16.4,-0.1
COc1ccc(OC)c(/C=N/NC(=O)CCc2ccc(O)c(O)c2)c1,58.0*,5.5,-1.3,-3.4,5.6,1.1,1.5,-7.6,1.6
Cc1ccc(Cc2nc3ccccc3[nH]2)cc1,4.5,-1.0,-4.3,0.0,-0.3,-5.4,x,x,x
Cc1ccc2cccc(CC(=O)NN)c2c1,-0.2,-0.1,-0.8,-0.3,4.8,-2.7,x,x,x
O=C(Cc1nnc(NC(=O)c2ccccc2)s1)N/N=C\c1ccc(O)c(O)c1,16.4*,59.2*,1.8,-1.3,17.7,-2.0,34.6*,-123.4,49.9*
COc1ccc(-n2c(C)cc(C(=O)CN3C(=O)c4ccccc4C3=O)c2C)cc1,-0.3,-5.4,4.4,-0.6,-1.6,-1.7,x,x,x
O=C(NC(Cc1ccccc1)C(=O)O)/C(=C\c1ccco1)NC(=O)c1ccccc1Br (configuration not stated),16.5*,12.7,0.2,-5.3,22.0,0.8,0.4,-1.8,0.6
COc1ccc(Nc2ncc(C(=O)N3CCN(c4ccc(F)cc4)CC3)c3ccccc23)cc1,14.0*,-13.3,2.4,-0.7,-0.4,-1.7,-0.6,3.0,-5.0
CCNC(=S)N(Cc1ccccc1)Cc1nc2ccccc2c(=O)[nH]1,69.6*,0.6,3.8,-0.3,-2.2,5.0,5.0,-25.1,-3.7
COc1ccc(CN2C(=O)[C@]3(NCCc4c3[nH]c3ccc(OC)cc43)c3cc(F)ccc32)cc1,5.0,x,1.2,x,5.6,5.7,x,x,x
CCc1nnc(N/N=C/c2ccccc2Cl)n1N,45.8*,1.5,9.0,-1.4,-1.9,-3.7,0.3,-1.2,-1.1
CCN(CC)c1ccc(N=Cc2cc(Br)ccc2O)cc1,24.3*,-13.2,-4.1,-10.9,7.3,-7.3,6.4,-23.0,7.1
O=C(CN1CCN(S(=O)(=O)c2ccc3c(c2)OCCCO3)CC1)N1CCc2ccccc21,1.0,-8.4,2.6,-0.7,5.4,-2.1,x,x,x
CCC(C(=O)O)N1C(=O)/C(=C/c2cccn2C)SC1=S (configuration not stated),7.8,28.3,-16.4,-2.9,0.9,-17.8,x,x,x
N#Cc1c(NC(=O)COC(=O)C2CC3C=CC2C3)oc(-c2ccccc2)c1-c1ccccc1 (configuration not stated),17.6*,-4.7,7.4,-1.9,15.7,-0.2,-2.4,12.2,0.8
CN(C)c1ccc(N=C/C=C2\N(C)c3ccccc3C2(C)C)cc1,14.7*,-9.8,-9.0,-21.7,15.0,-18.9,6.1,-30.7,-10.0
C#CCOc1ccc(/C=C2/C(=O)NN(c3ccc(F)cc3)C2=O)cc1OC,-7.0,8.5,-1.9,-3.9,15.5,-1.0,x,x,x
c1ccc(-c2cn3nc(-c4ccccc4)cnc3n2)cc1,89.5*,11.2,0.1,1.6,-0.1,-1.9,-0.5,1.9,-3.4
Cc1cccc(C=CC(=O)c2ccccc2)c1,3.0,4.0,-0.5,1.0,4.7,8.2,x,x,x

# Source: PubChem BioAssay (several laboratories)
